# Measurements from the supplement of paper PMC10037445.
# Where “and” joins values, the source holds several entries; their conditions need not be identical. Identical values can stand only once. Over roughly 2,900 compounds, “NF-kB SEAP reporter activity, fold change vs agonist alone” has its median near 0.99; the highest 2% begin near 2.6. Shown is part of a subset that was picked to be rich in the highest values.
# Assays:
# [1] = tested on: RAW-Dual; experiment: NF-kB SEAP reporter activity, fold change vs agonist alone; cytotoxicity flag (confluency mask): cytotoxic (confluency <70% of control); higher = enhanced NF-kB activity
# Summary of the method: (§1)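 After 50 nL of library stock was delivered by pin tool to RAW-Dual macrophages (50,000 cells/well, DMEM, 384-well plates), a PRR agonist was added 1 h later and the plates were kept at 37 °C, 5% CO2. Twenty hours later, IRF was read from supernatant by QuantiLuc luminescence and NF-κB by QuantiBlue absorbance at 620 nm. Reporter activity is stated as fold change over agonist-alone wells. Wells with IncuCyte confluency under 70% of agonist controls in both mask sets were counted as cytotoxic.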
# [2] = tested on: RAW-Dual; experiment: NF-kB SEAP reporter activity, fold change vs agonist alone; cytotoxicity flag (confluency mask): not cytotoxic; higher = enhanced NF-kB activity
# Summary of the method: as §1
# [3] = tested on: RAW-Dual; experiment: NF-kB SEAP reporter activity, fold change vs agonist alone; higher = enhanced NF-kB activity; conditions: library stock concentration (final ~1000-fold dilution): 10 mM
# Summary of the method: as §1
# [4] = agonist: ODN 1826 (TLR9) 0.5 ug/mL
# [5] = agonist: Pam2CSK4 (TLR2/6) 0.1 ug/mL
# [6] = agonist: Pam3CSK4 (TLR2/1) 0.1 ug/mL
# [7] = cytotoxicity flag (confluency mask): cytotoxic (confluency <70% of control), agonist: Imiquimod (TLR7) […]
# [8] = cytotoxicity flag (confluency mask): cytotoxic (confluency <70% of control), agonist: MPLA (TLR4) […]
# [9] = cytotoxicity flag (confluency mask): not cytotoxic, agonist: Imiquimod (TLR7) […]
# [10] = cytotoxicity flag (confluency mask): not cytotoxic, agonist: MPLA (TLR4) […]
compound,measurement,setting,value
CCOC(=O)C1=C(COCCN)NC(C)=C(C(=O)OC)C1c1ccccc1Cl.O=S(=O)(O)c1ccccc1 (stereo not given) (library stock concentration (final ~1000-fold dilution): 10 mM),NF-kB SEAP reporter activity,[1]; agonist: LPS (TLR4) 0.1 ug/mL,2.27
same,NF-kB SEAP reporter activity,[1]; [4],0.532
same,NF-kB SEAP reporter activity,[1]; [5],0.907
same,NF-kB SEAP reporter activity,[1]; [6],0.924
COC(=O)C1=C(C)NC(C)=C(C(=O)OC)C1c1ccccc1[N+](=O)[O-] (library stock concentration (final ~1000-fold dilution): 10 mM),NF-kB SEAP reporter activity,[2]; agonist: LPS (TLR4) 0.1 ug/mL,2.15
same,NF-kB SEAP reporter activity,[2]; [4],1.42
same,NF-kB SEAP reporter activity,[2]; [5],1.5
same,NF-kB SEAP reporter activity,[2]; [6],1.37
CCOC(=O)C1=C(COCCN)NC(C)=C(C(=O)OC)C1c1ccccc1Cl.O=S(=O)(O)c1ccccc1 (stereo not given),NF-kB SEAP reporter activity,[3]; [7],2.53
same,NF-kB SEAP reporter activity,[3]; [8],2.58
CCCC(=O)OCOC(=O)C1=C(C)NC(C)=C(C(=O)OC)C1c1cccc(Cl)c1Cl (stereo not given),NF-kB SEAP reporter activity,[3]; [9],1.02
same,NF-kB SEAP reporter activity,[3]; [10],0.958
CCOC(=O)C1=C(C)NC(C)=C(C(=O)OC)C1c1cccc(Cl)c1Cl (stereo not given) (library stock concentration (final ~1000-fold dilution): 10 mM),NF-kB SEAP reporter activity,[2]; agonist: LPS (TLR4) 0.1 ug/mL,0.607
same,NF-kB SEAP reporter activity,[2]; [4],0.648
same,NF-kB SEAP reporter activity,[2]; [5],0.408
same,NF-kB SEAP reporter activity,[2]; [6],0.423
CCOC(=O)C1=C(C)NC(C)=C(C(=O)OC)C1c1cccc(Cl)c1Cl (stereo not given),NF-kB SEAP reporter activity,[3]; [9],1.53
same,NF-kB SEAP reporter activity,[3]; [10],0.952
COC(=O)C1=C(C)NC(C)=C(C(=O)OCC(C)C)C1c1ccccc1[N+](=O)[O-] (stereo not given),NF-kB SEAP reporter activity,[3]; [9],0.706
same,NF-kB SEAP reporter activity,[3]; [10],0.773
CCOC(=O)C1=C(COCCN)NC(C)=C(C(=O)OC)C1c1ccccc1Cl (stereo not given) (library stock concentration (final ~1000-fold dilution): 10 mM),NF-kB SEAP reporter activity,[1]; agonist: LPS (TLR4) 0.1 ug/mL,2.23 and 2.05
same,NF-kB SEAP reporter activity,[1]; [4],0.736 and 1.01
same,NF-kB SEAP reporter activity,[1]; [5],0.785 and 0.751
same,NF-kB SEAP reporter activity,[1]; [6],0.888 and 1.41
COC(=O)C1=C(C)NC(C)=C(C(=O)OCC(C)C)C1c1ccccc1[N+](=O)[O-] (stereo not given) (library stock concentration (final ~1000-fold dilution): 10 mM),NF-kB SEAP reporter activity,[2]; agonist: LPS (TLR4) 0.1 ug/mL,0.885
same,NF-kB SEAP reporter activity,[2]; [4],0.605
same,NF-kB SEAP reporter activity,[2]; [5],0.675
same,NF-kB SEAP reporter activity,[2]; [6],0.706
COC(=O)C1=C(C)NC(C)=C(C(=O)OC)C1c1ccccc1[N+](=O)[O-],NF-kB SEAP reporter activity,[3]; [9],1.59
same,NF-kB SEAP reporter activity,[3]; [10],1.35
CCCC(=O)OCOC(=O)C1=C(C)NC(C)=C(C(=O)OC)C1c1cccc(Cl)c1Cl (stereo not given) (library stock concentration (final ~1000-fold dilution): 10 mM),NF-kB SEAP reporter activity,[2]; agonist: LPS (TLR4) 0.1 ug/mL,0.954
same,NF-kB SEAP reporter activity,[2]; [4],1.19
same,NF-kB SEAP reporter activity,[2]; [5],0.911
same,NF-kB SEAP reporter activity,[2]; [6],1.1
CCC1OC(=O)C(C)C(OC2CC(C)(OC)C(O)C(C)O2)C(C)C(OC2OC(C)CC(N(C)C)C2O)C(C)(OC)CC(C)C(=O)C(C)C(O)C1(C)O (stereo not given) (library stock concentration (final ~1000-fold dilution): 10 mM),NF-kB SEAP reporter activity,[2]; agonist: LPS (TLR4) 0.1 ug/mL,0.99
same,NF-kB SEAP reporter activity,[2]; [4],0.929
same,NF-kB SEAP reporter activity,[2]; [5],0.942
same,NF-kB SEAP reporter activity,[2]; [6],0.932
CCC1OC(=O)C(C)C(OC2CC(C)(OC)C(O)C(C)O2)C(C)C(OC2OC(C)CC(N(C)C)C2O)C(C)(OC)CC(C)C(=O)C(C)C(O)C1(C)O (stereo not given),NF-kB SEAP reporter activity,[3]; [9],0.947
same,NF-kB SEAP reporter activity,[3]; [10],0.96
CC(=O)C1CCC2C3CC=C4CC(O)CCC4(C)C3CCC12C (stereo not given) (library stock concentration (final ~1000-fold dilution): 10 mM),NF-kB SEAP reporter activity,[2]; agonist: LPS (TLR4) 0.1 ug/mL,1.1
same,NF-kB SEAP reporter activity,[2]; [4],0.897
same,NF-kB SEAP reporter activity,[2]; [5],0.904
same,NF-kB SEAP reporter activity,[2]; [6],0.972
CC(=O)C1CCC2C3CC=C4CC(O)CCC4(C)C3CCC12C (stereo not given),NF-kB SEAP reporter activity,[3]; [9],1.07
same,NF-kB SEAP reporter activity,[3]; [10],1.3
N#Cc1ccc(COCC2OC(n3c(NCc4ccc(Cl)c(Cl)c4)nc4c(N)ncnc43)C(O)C2O)cc1 (stereo not given),NF-kB SEAP reporter activity,[3]; [9],0.762
same,NF-kB SEAP reporter activity,[3]; [10],0.966
N#Cc1ccc(COCC2OC(n3c(NCc4ccc(Cl)c(Cl)c4)nc4c(N)ncnc43)C(O)C2O)cc1 (stereo not given) (library stock concentration (final ~1000-fold dilution): 10 mM),NF-kB SEAP reporter activity,[2]; agonist: LPS (TLR4) 0.1 ug/mL,0.934
same,NF-kB SEAP reporter activity,[2]; [4],1.01
same,NF-kB SEAP reporter activity,[2]; [5],0.742
same,NF-kB SEAP reporter activity,[2]; [6],0.944
Cc1ccc(NC(=O)Nc2cc(-c3ccccc3-c3nnn[nH]3)ccc2N(CC(C)C)CC(C)C)cc1 (library stock concentration (final ~1000-fold dilution): 10 mM),NF-kB SEAP reporter activity,[1]; agonist: LPS (TLR4) 0.1 ug/mL,1.16
same,NF-kB SEAP reporter activity,[1]; [4],0.54
same,NF-kB SEAP reporter activity,[1]; [5],0.207
same,NF-kB SEAP reporter activity,[1]; [6],0.333
Cc1ccc(NC(=O)Nc2cc(-c3ccccc3-c3nnn[nH]3)ccc2N(CC(C)C)CC(C)C)cc1,NF-kB SEAP reporter activity,[3]; [7],0.81
same,NF-kB SEAP reporter activity,[3]; [8],1.25
COc1ccc(CC(N)C(=O)NC2C(CO)OC(n3cnc4c(N(C)C)ncnc43)C2O)cc1.Cl.Cl (stereo not given),NF-kB SEAP reporter activity,[3]; [9],0.438
same,NF-kB SEAP reporter activity,[3]; [10],1.12
COc1ccc(CC(N)C(=O)NC2C(CO)OC(n3cnc4c(N(C)C)ncnc43)C2O)cc1.Cl.Cl (stereo not given) (library stock concentration (final ~1000-fold dilution): 10 mM),NF-kB SEAP reporter activity,[2]; agonist: LPS (TLR4) 0.1 ug/mL,0.584
same,NF-kB SEAP reporter activity,[2]; [4],0.469
same,NF-kB SEAP reporter activity,[2]; [5],0.13
same,NF-kB SEAP reporter activity,[2]; [6],0.256
NC(=O)c1cnc2[nH]ccc2c1NC1C2CC3CC1CC(O)(C3)C2 (stereo not given) (library stock concentration (final ~1000-fold dilution): 10 mM),NF-kB SEAP reporter activity,[2]; agonist: LPS (TLR4) 0.1 ug/mL,0.305
same,NF-kB SEAP reporter activity,[2]; [4],0.398
same,NF-kB SEAP reporter activity,[2]; [5],0.242
same,NF-kB SEAP reporter activity,[2]; [6],0.31
NC(=O)c1cnc2[nH]ccc2c1NC1C2CC3CC1CC(O)(C3)C2 (stereo not given),NF-kB SEAP reporter activity,[3]; [9],0.334
same,NF-kB SEAP reporter activity,[3]; [10],0.347
CC(NC(=Nc1cccc2ncccc12)NC#N)c1ccccc1 (stereo not given),NF-kB SEAP reporter activity,[3]; [9],0.897
same,NF-kB SEAP reporter activity,[3]; [10],1.12
CC(NC(=O)CCc1nc2ccccc2c(=O)[nH]1)c1ccccc1 (stereo not given) (library stock concentration (final ~1000-fold dilution): 10 mM),NF-kB SEAP reporter activity,[2]; agonist: LPS (TLR4) 0.1 ug/mL,0.987
same,NF-kB SEAP reporter activity,[2]; [4],1.32
same,NF-kB SEAP reporter activity,[2]; [5],0.95
same,NF-kB SEAP reporter activity,[2]; [6],1.25
CC(NC(=O)c1ccccc1N=Cc1c(O)ccc2ccccc12)c1ccccc1 (stereo not given) (library stock concentration (final ~1000-fold dilution): 10 mM),NF-kB SEAP reporter activity,[2]; agonist: LPS (TLR4) 0.1 ug/mL,5.11
same,NF-kB SEAP reporter activity,[2]; [4],1.72
same,NF-kB SEAP reporter activity,[2]; [5],0.843
same,NF-kB SEAP reporter activity,[2]; [6],1.53
CC(C(=O)Nc1cccc(N=Cc2c(O)ccc3ccccc23)c1)c1ccccc1 (stereo not given) (library stock concentration (final ~1000-fold dilution): 10 mM),NF-kB SEAP reporter activity,[2]; agonist: LPS (TLR4) 0.1 ug/mL,6.64
same,NF-kB SEAP reporter activity,[2]; [4],2.52
same,NF-kB SEAP reporter activity,[2]; [5],1.5
same,NF-kB SEAP reporter activity,[2]; [6],1.74
CC(NC(=Nc1cccc2ncccc12)NC#N)c1ccccc1 (stereo not given) (library stock concentration (final ~1000-fold dilution): 10 mM),NF-kB SEAP reporter activity,[2]; agonist: LPS (TLR4) 0.1 ug/mL,1.34
same,NF-kB SEAP reporter activity,[2]; [4],1.07
same,NF-kB SEAP reporter activity,[2]; [5],1.13
same,NF-kB SEAP reporter activity,[2]; [6],1.29
CC(NC(=O)CCc1nc2ccccc2c(=O)[nH]1)c1ccccc1 (stereo not given),NF-kB SEAP reporter activity,[3]; [9],1.03
same,NF-kB SEAP reporter activity,[3]; [10],1.03
CC(C(=O)Nc1cccc(N=Cc2c(O)ccc3ccccc23)c1)c1ccccc1 (stereo not given),NF-kB SEAP reporter activity,[3]; [9],1.67
same,NF-kB SEAP reporter activity,[3]; [10],2.34
CC(NC(=O)c1ccccc1N=Cc1c(O)ccc2ccccc12)c1ccccc1 (stereo not given),NF-kB SEAP reporter activity,[3]; [9],1.56
same,NF-kB SEAP reporter activity,[3]; [10],2.25
CCN1CCN(Cc2ccc(-c3cc4c(NC(C)c5ccccc5)ncnc4[nH]3)cc2)CC1 (stereo not given),NF-kB SEAP reporter activity,[3]; [9],1.59
same,NF-kB SEAP reporter activity,[3]; [10],0.93
CCN1CCN(Cc2ccc(-c3cc4c(NC(C)c5ccccc5)ncnc4[nH]3)cc2)CC1 (stereo not given) (library stock concentration (final ~1000-fold dilution): 10 mM),NF-kB SEAP reporter activity,[2]; agonist: LPS (TLR4) 0.1 ug/mL,0.832
same,NF-kB SEAP reporter activity,[2]; [4],0.215
same,NF-kB SEAP reporter activity,[2]; [5],1.02
same,NF-kB SEAP reporter activity,[2]; [6],1.01
